Results filed as inconclusive are left out. Where a call stands in place of a potency, no number is given. Activity calls are given as the source filed them. Calls come from the whole dose curve; as a rule, active = well fitted inhibition curve with a large enough effect; inconclusive = small, poorly fitted or top-dose-only effect; inactive = no such curve, though single readings can be large or run the other way.
Assay: S16 Schwann cell PMP22 intronic element firefly luciferase assay (AID 624032); note: nearly all actives have a fitted effect of over 30% in size
Settings: S16 rat Schwann cells, PMP22 element FLuc, 24 h; series mostly up to 57.5 µM
From the text: Charcot-Marie-Tooth-Association [CMTA]
National Center for Advancing Translational Sciences [NCATS]
Charcot-Marie-Tooth (CMT) disease was first characterized by Jean-Martin Charcot and Pierre Marie in France and, independently, by Howard Henry Tooth in England in 1886. CMT is one of the most common inherited neurological diseases, affecting approximately 1 in 2,500 Americans. […] The most prevalent type of CMT is known as CMT1A and caused by a duplication of the PMP22 gene which leads to over-expression of this protein. PMP22 is a glycosylated intrinsic membrane protein accounting for 2-5% of the myelin protein content, and its over-expression results in demyelination and subsequently axonal loss.
A pair of cellular transcription-based assays was developed in the S16 rat Schwann cell lines (Hai, M., et al., 2002) stably transfected with orthogonal reporters - firefly luciferase (Fluc) and beta-lactamase (beta-Lac) - whose expression is driven by an intronic regulatory element of the PMP22 gene (Jones, E.A., et al., 2011) to recapitulate endogenous expression of PMP22. The current assay employs Fluc to report on PMP22 expression. A comprehensive library of approved drugs, the NCGC Pharmaceutical Collection (Huang, R., et al., 2011), was screened in the cross-validating platform of the orthogonal reporter assays to identify drug modulators inhibitory towards PMP22 expression.
A set of counter-screens was devised to address non-specific activity of the library. An ATP-dependent CellTiter-Glo assay (developed by Promega Corp) was utilized to control cell viability. In addition, biochemical Fluc enzyme assay was performed to assess direct inhibition of the Fluc enzymatic activity.
Hai, M., Muja, N., DeVries, G.H., Quarles, R.H. and Patel, P.I. Comparative analysis of Schwann cell lines as model systems for myelin gene transcription studies. J Neurosci Res, 2002. 69(4): pp 497-508
Huang, R., Southall, N., Wang, Y., Yasgar A., Shinn P., Jadhav, A. , Nguyen, D.-T. and Austin, C.P., The NCGC pharmaceutical collection: a comprehensive resource of clinically approved drugs enabling repurposing and chemical genomics. Sci Transl Med, 2011. 3(80): p. 80ps16.
S16 Schwann cell PMP22 intronic element firefly luciferase assay
The FLuc-expressing S16 cells were seeded in white solid 1536-well plates at between 500-750 cells/4uL in DMEM medium containing 10% FBS, w/o phenol red. After overnight incubation at 37 degree Celsius/5% C02, 23 nL of compounds or DMSO were delivered to each well using a pin tool, followed by 24h-incubation at 37 degree Celsius/5% C02. Then 4 uL ONE-Glo luminescent substrate mix (Promega) was added to each well. Luminescence was measured on a ViewLux plate reader (Perkin Elmer). The % activity was determined by normalizing to the average readings of PTC124 (a positive control) - treated cells relative to DMSO-treated cells (0% Activity). The concentration-effect curves were then classified based on curve quality (r2), response magnitude and degree of measured activity.
For `O=C(O)CCNC(=O)c1ccccc1`, the Potency was “inactive”. In the case of `C/C=C/C=N/NC(=O)c1ccncc1`, the Potency is reported as “inactive”. In the case of `C#C[C@]1(OC(C)=O)CC[C@H]2[C@@H]3CCC4=C/C(=N/O)CC[C@@H]4[C@H]3CC[C@@]21CC`, the Potency is reported as 8.09 µM (active). For `OC[C@H]1O[C@@H]2O[C@H]3[C@H](O)[C@@H](O)[C@@H](O[C@H]4[C@H](O)[C@@H](O)[C@@H](O[C@H]5[C@H](O)[C@@H](O)[C@@H](O[C@H]6[C@H](O)[C@@H](O)[C@@H](O[C@H]7[C@H](O)[C@@H](O)[C@@H](O[C@H]8[C@H](O)[C@@H](O)[C@@H](O[C@H]1[C@H](O)[C@H]2O)O[C@@H]8CO)O[C@@H]7CO)O[C@@H]6CO)O[C@@H]5CO)O[C@@H]4CO)O[C@@H]3CO`, the Potency was “inactive”. With `COc1cc(NS(=O)(=O)c2ccc(N)cc2)ncn1` the Potency was “inactive”. With `FC(F)(F)C(F)(F)C(F)(F)C(F)(F)C(F)(F)C(F)(F)C(F)(F)C(F)(F)Br` the Potency was “inactive”. For `CCc1oc2ccccc2c1C(=O)c1cc(Br)c(O)c(Br)c1`, the Potency was “inactive”. With `COc1cc(C(=O)NCc2ccc(OCCN(C)C)cc2)cc(OC)c1OC` the Potency was “inactive”. In the case of `CCCN(CCC)S(=O)(=O)c1ccc(C(=O)O)cc1`, the Potency is reported as “inactive”. In the case of `CC1(COc2ccc(CC3SC(=O)NC3=O)cc2)CCCCC1` (stereo not given), the Potency is reported as “inactive”. With `Cc1c[nH]c2ccccc12` the Potency was “inactive”. With `Cl/C(=C\n1cncn1)c1ccc(Cl)cc1Cl` the Potency was “inactive”. For `COP(=O)(OC)OC(c1ccc(Cl)cc1)P(=O)(OC)OC` (stereo not given), the Potency was “inactive”. For `Oc1ccc(Cl)cc1Cc1cc(Cl)ccc1O`, the Potency was “inactive”. In the case of `CCCCN=C(N)N=C(N)N`, the Potency is reported as “inactive”. With `OCCOCCN1CCN(C2=Nc3ccccc3Sc3ccccc32)CC1` the Potency was “inactive”. With `O=C(O)CCC(=O)Nc1ccc(S(=O)(=O)Nc2nccs2)cc1` the Potency was “inactive”. In the case of `CCCCNc1ccc(C(=O)OCCOCCOCCOCCOCCOCCOCCOCCOCCOC)cc1`, the Potency is reported as “inactive”. For `Cc1ccc2c(Br)cc(Br)c(O)c2n1`, the Potency was “inactive”. In the case of `Nc1nc(N)c(-c2ccccc2)s1`, the Potency is reported as “inactive”. With `NCCNC(=O)c1ccc(Cl)cn1` the Potency was “inactive”. With `CCN1/C(=C/C=C/c2sc3ccccc3[n+]2CC)Sc2ccccc21` the Potency was 2.03 µM (active). In the case of `CNCCc1ccccn1`, the Potency is reported as “inactive”. In the case of `CCCCCN=C(N)N/N=C/c1c[nH]c2ccc(OC)cc12`, the Potency is reported as “inactive”. With `CCCc1ncc(C[n+]2ccccc2C)c(N)n1` the Potency was “inactive”. With `CN(Cc1ccc(C(C)(C)C)cc1)Cc1cccc2ccccc12` the Potency was “inactive”. For `Nc1ccc(S(=O)(=O)NCc2ccccc2)cc1`, the Potency was “inactive”. With `C#C[C@]1(O)CC[C@H]2[C@@H]3CCc4cc(OC)ccc4[C@H]3CC[C@@]21C` the Potency was “inactive”. With `CC(C)[N+](C)(C)CC(O)COc1cccc2ccccc12` (stereo not given) the Potency was “inactive”. For `CCCCC(CC)COC(=O)c1ccc(N(C)C)cc1` (stereo not given), the Potency was “inactive”. For `Cc1ccccc1OCC(O)CO` (stereo not given), the Potency was “inactive”. With `CN1CCc2cccc3c2[C@H]1Cc1ccc(O)c(O)c1-3` the Potency was 14.4 µM (active). For `COc1ccc(/C=N/NC(=O)c2ccncc2)cc1OC`, the Potency was “inactive”. For `CC(=O)NCCCCCC(=O)O`, the Potency was “inactive”. In the case of `CCN(CC)CCOC(=O)C1(c2ccccc2)CCCC1`, the Potency is reported as “inactive”. With `Nc1ccc(S(=O)(=O)Nc2cnc3ccccc3n2)cc1` the Potency was “inactive”. With `Cc1cc(C)cc(OCC2CNC(=O)O2)c1` (stereo not given) the Potency was “inactive”. In the case of `O=C(CN1CCN(Cc2ccc3c(c2)OCO3)CC1)N1c2ccccc2Sc2ccccc21`, the Potency is reported as 12.8 µM (active). For `NCc1ccccc1Sc1ccccc1CO`, the Potency was “inactive”. In the case of `C=C[C@@]1(C)CC(=O)[C@]2(O)[C@@]3(C)[C@@H](O)CCC(C)(C)[C@@H]3[C@H](O)[C@H](OC(C)=O)[C@@]2(C)O1`, the Potency is reported as 0.361 µM (active).

From PubChem BioAssay (NCATS)
Potency is the fitted concentration of half-maximal effect.
